In the library only some 6.8% were active in any assay of this set; here they are far more common.
C diff growth = C. difficile growth inhibitors, primary screen, HTS | 86,000 compounds, 0.25% hits | Clostridium difficile clinical isolate growth, OD600, 24 h; active compounds read low | growth activity, negative = inhibition, % at 16 µg/mL (by protocol);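 active = mean growth activity at or below -80% and every replicate also at or below -80%; inconclusive = mean at or below -80% but some replicate above -80%; inactive = mean growth activity above -80%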
T cruzi growth-1 = T. cruzi intracellular proliferation inhibitors, primary screen, cell-based, beta-gal Tulahuen parasites, NIH3T3 host, luminescence; T. cruzi beta-gal in NIH3T3, GalScreen luminescence, 90 h; inhibition, % at 8.34 µM; 77,000 compounds, 5.9% hits; AID 624255, 2012;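 active = mean inhibition above about 93%, with at least 55% of replicates each passing it, limit read from the data, passing the limit was not always enough; inconclusive = only one of those two conditions holds; inactive = neither condition holds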
Pf Dd2 inh = P. falciparum Dd2 growth inhibitors, primary screen, SYBR Green fluorescence, single dose replicates; 72 h; active compounds read low; activity change, % at 10 µM; 94,000 compounds, 2.3% hits; in the data active = activity change below about -80%; inconclusive = no clear call, values can overlap the other calls
T cruzi growth-2 = T. cruzi intracellular proliferation inhibitors, confirmation, cell-based, NIH3T3 host, beta-gal parasite, luminescence, cherry-pick. inhibition, % at 8.35 µM. shares compounds with T cruzi growth-1. T. cruzi beta-gal in NIH3T3, GalScreen luminescence, 90 h. 5,600 compounds, 72% hits;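 active = mean replicate inhibition above about 95% and at least 55% of replicates individually reaching it, limit read from the data; inconclusive = only one of the two criteria is met; inactive = neither criterion is met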
T cruzi growth-3 = inhibitors of intracellular T. cruzi replication, confirmation, NIH3T3 host cells, beta-gal parasites, cherry-pick, set 2. T. cruzi beta-gal in NIH3T3, GalScreen luminescence, 90 h. shares compounds with T cruzi growth-1. AID 651740, 2012. 5,600 compounds, 21% hits. inhibition, % at 2.09 µM;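 active = mean inhibition above about 95%, with at least 55% of replicates also reaching it, limit read from the data; inconclusive = meets just one of the two conditions; inactive = meets neither condition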
3T3 cytotox = cytotoxicity in mouse NIH/3T3 fibroblasts, confirmation, cytotoxicity control for T. cruzi proliferation inhibitor project, cell-based, cherry-pick, single point; cytotoxicity (signal decrease), % at 8.35 µM; AID 651742, 2012; NIH/3T3 viability, CellTiter-Glo ATP luminescence, 90 h; shares compounds with T cruzi growth-1; 5,600 compounds, 14% hits;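 active = mean signal decrease across replicates above about 35% based on untreated-well scatter, with enough replicates individually passing, limit read from the data; inconclusive = no rule stated though some were filed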
NIH3T3 tox 2 = NIH/3T3 fibroblast cytotoxicity, confirmation, cytotoxicity control, cell-based, cherry-pick, single point, set 2 | AID 651744, 2012 | inhibition, % at 24.9 µM | shares compounds with T cruzi growth-1 | NIH/3T3 viability, CellTiter-Glo ATP luminescence, 90 h | 5,600 compounds, 56% hits;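 active = mean loss of cell viability signal at or above a set limit, and enough replicates individually reaching it; inconclusive = meets only the mean limit or only the replicate share; inactive = meets neither condition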
Of the large screens only hits and unclear results are named; the others gave an inactive call (follow-up assays come after a bar, where shown).

Cc1cccc(-c2ccc([C@H]3[C@H](CO)N4CCCCN(C(=O)c5ccc6c(c5)OCO6)C[C@@H]34)cc2)c1	T cruzi growth-1 113.8 | T cruzi growth-2 102.6 | T cruzi growth-3 inactive | 3T3 cytotox inactive | NIH3T3 tox 2 103.4
CO[C@H]1CN(C)C(=O)c2cc(NC(=O)C3CC3)ccc2OC[C@@H](C)N(C(=O)c2ccncc2)C[C@H]1C	none (no result: C diff growth)
C[C@@H]1CN([C@H](C)CO)C(=O)c2cc(/C=C/c3ccccc3)cnc2O[C@H]1CN(C)Cc1ccncc1	T cruzi growth-1 113 | T cruzi growth-2 105 | T cruzi growth-3 inactive | 3T3 cytotox inactive | NIH3T3 tox 2 30
C[C@H](CO)N1C[C@H](C)[C@H](CN(C)C)Oc2ccc(NC(=O)Nc3cccc4ccccc34)cc2CC1=O	none (no result: T cruzi growth-1)
C[C@@H]1CN([C@H](C)CO)C(=O)Cc2cc(NS(=O)(=O)c3ccc(F)cc3)ccc2O[C@H]1CN(C)Cc1ccccc1	T cruzi growth-1 97 | T cruzi growth-2 110 | T cruzi growth-3 inactive | 3T3 cytotox inactive | NIH3T3 tox 2 inactive
C[C@H](CO)N1C[C@H](C)[C@H](CN(C)S(C)(=O)=O)Oc2cc(C#Cc3ccccc3)ccc2S1(=O)=O	none
CCCC(=O)Nc1ccc2c(c1)C(=O)N(C)[C@@H]1CC[C@H](CC(=O)NCCc3ccncc3)O[C@@H]1CO2	none
COc1ccccc1S(=O)(=O)N[C@@H]1CC[C@H](CC(=O)N2CCCCC2)O[C@H]1CO	none
C[C@@H]1CN([C@@H](C)CO)C(=O)c2cc(NC(=O)Nc3ccc4c(c3)OCO4)ccc2O[C@@H](C)CCCCO[C@@H]1CN(C)C(=O)NC1CCCCC1	none
C[C@H](CO)N1C[C@H](C)[C@@H](CN(C)S(C)(=O)=O)Oc2ncc(C#Cc3ccccc3F)cc2C1=O	none
CC(=O)N(C)C[C@@H]1Oc2cc(-c3ccccc3)ccc2S(=O)(=O)N([C@H](C)CO)C[C@@H]1C	none
C[C@@H]1CN([C@@H](C)CO)C(=O)c2cc(-c3ccccc3)cnc2O[C@@H]1CN(C)Cc1cccnc1	none
C[C@@H]1CN([C@H](C)CO)S(=O)(=O)c2ccc(C#Cc3ccccc3)cc2O[C@@H]1CN(C)CC1CC1	none
O=C(c1ccc(F)cc1)N1CCCCN2[C@H](CO)[C@@H](c3ccc(/C=C/c4ccccc4)cc3)[C@H]2C1	T cruzi growth-1 108.5 | T cruzi growth-2 103.4 | T cruzi growth-3 inactive | 3T3 cytotox inactive | NIH3T3 tox 2 104.2
C[C@H](CO)N1C[C@H](C)[C@H](CN(C)Cc2ccc3c(c2)OCO3)Oc2ccc(NC(=O)Nc3ccc4c(c3)OCO4)cc2CC1=O	none
Cc1ccccc1-c1ccc2c(c1)O[C@@H](CN(C)C(=O)c1ccccn1)[C@H](C)CN([C@@H](C)CO)S2(=O)=O	none (no result: T cruzi growth-1)
C[C@H]1CN([C@@H](C)CO)C(=O)c2cccc(NC(=O)C3CC3)c2O[C@@H]1CN(C)Cc1ccc(-c2ccccc2)cc1	none
C[C@H]1CCCCO[C@H](CN(C)C(=O)Nc2ccc(F)cc2)[C@@H](C)CN([C@@H](C)CO)C(=O)c2cc(NS(=O)(=O)c3ccc(F)cc3)ccc2O1	none
C[C@@H]1CN([C@H](C)CO)S(=O)(=O)c2ccc(-c3ccncc3)cc2O[C@H]1CN(C)C(=O)C1CCC1	T cruzi growth-1 103 (no result: C diff growth) | T cruzi growth-2 inactive | T cruzi growth-3 inactive | 3T3 cytotox inactive | NIH3T3 tox 2 42
O=C(C[C@H]1CC[C@H]2[C@@H](COC[C@H](O)CN2Cc2ccncc2)O1)NCc1ccncc1	none (no result: C diff growth)
COc1cccc(-c2cn(CC[C@@H]3CC[C@@H](NC(C)=O)[C@H](CO)O3)nn2)c1	none
C[C@@H]1CN([C@H](C)CO)C(=O)c2cc(NC(=O)Nc3ccc(C(F)(F)F)cc3)ccc2O[C@@H](C)CCCCO[C@@H]1CN(C)S(=O)(=O)c1ccccc1	none

Source: PubChem
